# Screening results: PubChem BioAssay, several laboratories
# Hits are enriched below; roughly 6.1% of the tested compounds scored in any of these assays.
# MMP13 inh: human MMP13 inhibitors, primary screen, biochemical, FRET peptide cleavage | Collagenase 3 (Homo sapiens), P45452 | MMP-13 fTHP FRET cleavage, Mca fluorescence | inhibition, % at 4 µM | 0.07% of 65,000 active;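 active = inhibition above the mean of compound-free control plate wells plus 3 SD, cut at about 14% in these data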;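 note: 0% = DMSO wells and 100% = wells with reference MMP-13 inhibitor after basal subtraction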
# Cdc25B inh: inhibitors of Cdc25B phosphatase catalytic domain, primary screen, biochemical, OMFP fluorescence | M-phase inducer phosphatase 2 (Homo sapiens), P30305 | recombinant Cdc25B, OMFP fluorescence Ex485/Em525 | inhibition, %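 (compounds tested at 10 µM final in the well)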 | 0.1% of 65,000 active | AID 368, 2006; in the data active = inhibition above about 50%
# Target sequence (P30305 whole entry, looked up, the tested form may be a part): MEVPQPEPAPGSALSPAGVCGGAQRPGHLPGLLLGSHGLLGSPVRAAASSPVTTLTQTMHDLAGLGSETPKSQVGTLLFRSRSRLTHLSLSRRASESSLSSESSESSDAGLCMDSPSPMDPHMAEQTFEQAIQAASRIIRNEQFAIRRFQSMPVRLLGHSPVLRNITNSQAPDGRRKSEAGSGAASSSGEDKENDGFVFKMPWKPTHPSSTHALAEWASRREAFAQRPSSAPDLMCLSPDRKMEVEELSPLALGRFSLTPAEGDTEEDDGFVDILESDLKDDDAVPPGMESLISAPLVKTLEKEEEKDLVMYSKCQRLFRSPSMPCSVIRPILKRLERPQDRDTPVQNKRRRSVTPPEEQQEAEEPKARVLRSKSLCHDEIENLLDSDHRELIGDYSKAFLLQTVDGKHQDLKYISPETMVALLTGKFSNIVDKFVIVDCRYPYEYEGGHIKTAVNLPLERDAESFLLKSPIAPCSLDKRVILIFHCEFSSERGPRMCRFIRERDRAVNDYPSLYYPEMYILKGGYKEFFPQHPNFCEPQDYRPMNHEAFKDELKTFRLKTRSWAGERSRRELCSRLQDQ
# M1 ag: M1 muscarinic receptor agonists, primary screen, CHO-M1 cells, Fluo-4 calcium, agonist mode. Fluo-4 calcium fluorescence; stronger effect = higher value. B-score at 10 µM. 3% of 64,000 active. AID 626, 2007;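 active = fluorescence rise, raw or as B-score row- and column-corrected plate score, outside the 99.7% band of its plate's samples, either direction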
# Hsp90 inh: tumor Hsp90 inhibitors, primary screen, cell lysate, fluorescence polarization, NCI-N417 lysate. Cy3B-geldanamycin FP displacement. 0.35% of 64,000 active. Heat shock protein HSP 90-alpha (Homo sapiens), P07900. inhibition, % at 30 µM;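 active = inhibition above 50%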;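 note: 0% = tracer plus lysate wells and 100% = tracer alone without lysate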
# M1 antagonist: antagonists of rat M1 muscarinic receptor; CHO-M1 cells, Fluo-4 calcium, ACh EC80 antagonist mode; stronger effect = lower value; B-score at 10 µM; 3.4% of 64,000 active;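 active = calcium fluorescence response, raw or row-and-column corrected B-score, differing from the plate sample mean either way at a set confidence level, mostly lower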
# DUSP1 inh: MKP-1 phosphatase inhibitors, primary screen, biochemical, in vitro | recombinant MKP-1, OMFP hydrolysis fluorescence | 0.15% of 65,000 active | Dual specificity protein phosphatase 1 (Homo sapiens), P28562 | inhibition, %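 (compounds tested at a single concentration somewhere between 10 and 100 µM)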;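 active = inhibition above about 50%, limit read from the data; inconclusive = inhibition over screen mean plus 3 SD, below that limit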;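 note: 0% = DMSO max control wells and 100% = wells with enzyme stopped by NaOH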
# M1 agonist conf: rat M1 muscarinic receptor agonists, confirmation, CHO-M1 cells, Fluo-4 calcium, duplicate retest. Fluo-4 calcium fluorescence, agonist mode; actives lie on both sides. 19% of 1,700 active. fluorescence change (max-min) at 10 µM. shares compounds with M1 ag;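 active = fluorescence change differs from the solvent-only DMSO control mean at a set confidence level in both duplicate runs; inconclusive = differs from solvent-only control mean in just one of two runs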;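 note: an EC20 dose of acetylcholine follows compound addition during the same imaging run; raw fluorescence intensity difference in instrument units with no normalization to controls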
# M4 ag counter: agonist activity at rat M4 receptor, confirmation, counter-screen for M1 allosteric modulator project, cell-based, agonist mode; 9% of 1,700 active; AID 1741, 2009; CHO M4/Gqi5 cells, Fluo-4 calcium fluorescence; actives lie on both sides; fluorescence change (max-min) at 10 µM; shares compounds with M1 ag;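 active = fluorescence change differing from the plate's solvent-only control wells at 99.7% confidence in both duplicates, whether higher or lower; inconclusive = differs from solvent controls in only one of two duplicates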
# An asterisk follows results filed as active; ? = inconclusive; nt = no result shown.
SMILES,MMP13 inh,Cdc25B inh,M1 ag,Hsp90 inh,M1 antagonist,DUSP1 inh,M1 agonist conf,M4 ag counter
Cc1[nH]nc2c1C(c1ccoc1)C(C#N)=C(N)O2 (configuration not stated),-5,-14,-0.019,0,0.59,3,nt,nt
Cc1ccc(Cn2nnc(C(=O)Nc3cccc(C)c3C)c2N)cc1,1,-7,7.5*,-1,0.014,4,4.2,-62
Cc1nc2ccccc2c(=O)n1/N=C/c1cn(-c2ccccc2)nc1-c1cccs1,0,2,3.5*,1,-0.32,14,?,-55
COc1ccccc1-c1nnc(SCC(=O)OC(C)C)o1,2,-1,-0.48,-4,-0.1,3,nt,nt
CSc1cccc(NS(=O)(=O)c2ccc3c(c2)oc(=O)n3C)c1,-18,4,-4*,2,-1.2,-3,-15,-35
O=C(CCCCCn1c(=O)[nH]c2ccsc2c1=O)N1CCN(C2CCCCC2)CC1,6,-3,1.5,-1,0.012,9,nt,nt
Cc1ccc2cc(C#N)c(SCC(=O)NCC3CCCO3)nc2c1 (configuration not stated),-6,-11,-0.78,-6,0.56,11,nt,nt
CCOC(=O)Cn1c(CN2CC(C)OC(C)C2)nc2c1c(=O)n(C)c(=O)n2C (configuration not stated),4,-4,-1.3,2,0.017,6,nt,nt
C=CCNS(=O)(=O)c1cccc2cc(C(=O)O)c(O)cc12,-3,2,3.6*,0,0.18,-16,15,9
COc1ccc(C(=O)OCn2nnc3ccccc3c2=O)cc1OC,-3,-14,-0.15,-2,0.39,-3,nt,nt
CCOC(=O)c1sc2nc(NC(=O)COc3ccccc3)sc2c1C,-8,5,1.7,-3,0.27,5,nt,nt
Cc1ccc(S(=O)(=O)Cc2ccc(C(=O)N3CCN(c4ccccn4)CC3)o2)cc1,2,-2,1.2,0,-0.85,10,nt,nt
CCc1cc2c(-c3ccccc3)cc(=O)oc2c(CN2CCOCC2)c1O,-3,-5,15*,1,-0.94,7,42,17
COC(=O)c1cc(NS(=O)(=O)c2ccc3c(c2)CCC(=O)N3)cc(C(=O)OC)c1,-5,-12,0.053,-6,-0.022,6,nt,nt
Cc1nnc(NC(=O)CCC(=O)N2CCN(CCc3ccccc3)CC2)s1,0,4,0.84,-3,0.091,-8,nt,nt
O=C(CCCCCNc1nc(=S)[nH]c2ccccc12)N1CCN(c2ccccn2)CC1,-1,-10,15*,-9,-1.6,8,-9,-32
Cc1ccc(N(C(=O)Cn2nnc3ccccc32)C(C(=O)NCc2ccco2)c2ccc(C)o2)cc1 (configuration not stated),-2,6,0.22,-5,0.046,34,nt,nt
O=C(CSc1nnc(Cn2nnc3ccccc32)o1)N(Cc1ccc(F)cc1)c1ccccc1,4,-8,6.2*,-3,-2.2,8,-34*,-18
O=C(O)c1ccc(NC(=O)C2(c3ccccc3)CCOCC2)cc1,6,-2,0.027,-10,-0.14,12,nt,nt
Nc1c(C(=O)c2ccccc2)oc2ccc(Br)cc12,-5,5,-2.2*,-1,0.63,3,?,-36
Oc1ccc(CNc2ccc(F)cc2)c2cccnc12,-3,-10,22*,17,0.037,11,-20,?
CCOC(=O)N1CCC(NCCNC(=O)c2ccccc2Cl)CC1,5,-6,25*,14,-9.1*,8,267*,?
CCOCCCNC(=O)c1cc2c(-c3ccc(Cl)cc3)nn(C)c2s1,-58,-13,-0.15,-3,0.58,13,nt,nt
CCCN1CC=C2C(C#N)=C(N)C(C#N)(C#N)C(c3cccc(OC)c3OC)C2C1 (configuration not stated),-15,-2,89*,-8,-0.9,3,666*,628*
CCn1c(SCC(=O)Nc2nc3ccccc3s2)nc2c(c1=O)SC(C)C2 (configuration not stated),-1,-12,2.3*,0,-1.1,8,?,-70
SMILES,MMP13 inh,Cdc25B inh,M1 ag,Hsp90 inh,M1 antagonist,DUSP1 inh,M1 agonist conf,M4 ag counter
CCC(C(=O)OC)n1cnc2c(nnn2-c2ccc(OC)cc2)c1=O (configuration not stated),-3,-7,4.3*,-1,0.31,-18,-3.1,-35
O=C1c2ccccc2C(=O)N1CCc1nc2ccccc2c(=O)n1CCCn1ccnc1,10,-12,1.4,-1,-0.042,3,nt,nt
CCC(C)(C)NC(=O)C(c1cccc(OC)c1)N(C(=O)c1ccn[nH]1)c1cccc(OC)c1 (configuration not stated),2,2,12*,2,-0.95,-25,-24*,-68*
CCOc1ccccc1C(=O)NCC(=O)OCC(=O)NCCc1ccc(S(N)(=O)=O)cc1,-2,-1,-0.69,nt,-0.39,10,nt,nt
O=C(NCC(c1cccnc1)N1CCN(c2ccc(F)cc2)CC1)OCc1ccccc1 (configuration not stated),-2,-5,1.6,-2,-0.6,16,nt,nt
N#CC(C#N)=c1ccc2c(c1)N1C3=C(CCCC3)CC3CCCCC31N=2 (configuration not stated),6,-7,2.8,38,-1.1,16,nt,nt
COc1ccc(CCNC(=O)CSc2nnc(CNc3ccc(Cl)cc3)o2)cc1OC,2,6,-2.2*,1,0.015,2,-15,-64
N#C/C(C(N)=O)=c1/ccc2c(c1)N1C3=C(CCCC3)CC3CCCCC31N=2 (configuration not stated),0,-3,5.2*,44,-1.2,32,-22,-37
CCOC(=O)N1CCN(C(=O)C(C)N(c2ccc(Oc3ccccc3)cc2)S(C)(=O)=O)CC1 (configuration not stated),0,-15,3.6*,-3,-1.3,8,-4.8,-66
CCn1c(COc2ccccc2C)nnc1SCC(=O)CC(=O)Nc1ccccc1,-3,14,3.3*,-8,2.7*,29,?,-54
